High-throughput results as filed in PubChem.
cardiac RTF act: cardiac RTF calcium sensitization | AID 493008 | IANBD-labeled TnC RTF fluorescence at EC20 calcium; 0% EC20 calcium, 100% full calcium | 340,000 tested, 0.24% active | P19429+P45379 | activation, % at 7.2 µM;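 active = activation above the mean over all tested compounds plus 3 SD, cut at about 30% in these data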;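 note: rise in fluorescence read as greater calcium sensitivity of cardiac thin filaments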
Cardiac RTF inh: cardiac RTF calcium desensitization; P19429+P45379; IANBD-labeled cardiac RTF, Ca2+ fluorescence; inhibition, % at 7.15 µM; 340,000 tested, 0.12% active;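 active = inhibition above the mean inhibition of all tested compounds plus 3 SD, cut at about 17% in these data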;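 note: assay run at fixed EC70 calcium of 1.6 mM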
C-LANA FP: KSHV C-LANA DNA binding inhibition; MBP-C-LANA/FAM-LBS DNA binding, fluorescence polarization; 340,000 tested, 0.078% active; inhibition, % at 9 µM;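 active = highest replicate inhibition at or above 60% at 9 µM, even if other replicates fall short; inactive = all replicates below 60% inhibition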
Keap1-Nrf2 PPI: inhibitors of human Keap1-Nrf2 protein-protein interaction. AID 504523. Keap1 Kelch-Nrf2 peptide fluorescence polarization, 1536-well. 340,000 tested, 0.15% active. Q14145. inhibition, % at 9.4 µM; in the data active = inhibition above about 12%; inconclusive = no clear call, values can overlap the other calls; inactive = below about 7.3%;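 note: human Keap1 Kelch domain with fluorescein labeled Nrf2 9mer peptide probe; higher means more block of Keap1 binding to Nrf2 peptide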
E coli Lon inh: E. coli protease La inhibition. P0A9M0. purified E. coli Lon protease, fluorescence polarization. inhibition, % at 7.94 µM. 360,000 tested, 0.42% active; in the data active = inhibition above about 13%, passing the limit was not always enough
eLon confirm: E. coli Lon inhibition confirmation. inhibition, % at 7.94 µM. shares compounds with E coli Lon inh. 1,400 tested, 31% active. purified E. coli Lon, fluorescence polarization; in the data active = inhibition above about 16%
Numbers stand for hits; 0 = inactive; ? = inconclusive; - = no result given; + = active, no number; ! = not confirmed by another sample. This is a sample that favours compounds with a hit; in the whole collection about 0.82% have one here.

SMILES	cardiac RTF act	Cardiac RTF inh	C-LANA FP	Keap1-Nrf2 PPI	E coli Lon inh	eLon confirm
NC(c1ccccc1)c1csc(Nc2ccc(C(=O)c3ccccc3)cc2)n1 (stereo not given)	-	-	-	-	0	-
COc1cccc(NC(=O)COC(=O)c2ccccc2C(=O)N2CCN(c3ccccc3)CC2)c1	0	0	0	0	16	0
CC(C)c1ccc(NC(=O)C2(C)Cc3c(-c4ccc(N(C)C)cc4)ccnc3O2)cc1 (stereo not given)	-	-	-	-	0	-
O=C(c1ccccc1NS(=O)(=O)c1ccccc1)N1CCCCCC1	0	0	0	0	0	-
Cc1ccc(NC(=O)N(Cc2ccc3c(c2)OCO3)Cc2cc3cc4c(cc3[nH]c2=O)OCCO4)cc1	0	0	0	0	15	0
Cc1ccc(F)cc1-c1cc2nc(NCCCN(C)C)n(C)c(=O)c2s1	-	-	-	-	0	-
CC(=O)c1c(C)[nH]c(C(=O)CSc2nnc(-c3ccccc3)n2Cc2ccc3c(c2)OCO3)c1C	0	0	0	0	18	0
COc1ccc(NC(=O)C2(C)CCN2Cc2ccc(C(C)C)cc2)cc1OC (stereo not given)	-	-	-	-	0	-
NC(=O)C[n+]1cccc2ccccc21	0	0	0	?	57	40
C[C@H](CO)N1C[C@H](C)[C@@H](CN(C)S(=O)(=O)c2cccc(F)c2)OCc2cnnn2CCCC1=O	-	-	-	-	0	-
Cc1onc(-c2c(Cl)cccc2Cl)c1C(=O)N=C(N)N1CCCC1	0	0	0	0	32.9	0
CCNCC(=O)N1c2ccccc2CCc2ccc(NC(C)=O)cc21	0	0	0	0	0	-
COc1cccc(C2=CC(=O)CC(C)(C)C2=O)c1	-	-	-	-	11.8	0
CC(=O)Nc1ccc(N2C(=O)c3cccc4c(O)ccc(c34)C2=O)cc1	608.8	0	0	0	+	+
CN(CC(=O)Nc1ccc(Cl)cc1)C(=O)CN1C(=O)C2CCCCC2C1=O (stereo not given)	-	-	-	-	0	-
CCN(CC)S(=O)(=O)c1ccc(N2CCCC2)c(NC(=O)CN2C(=O)NC3(CCCC3)C2=O)c1	0	0	0	0	22	0
O=C(CN(Cc1ccco1)S(=O)(=O)c1cccs1)Nc1ccccc1C(F)(F)F	0	0	0	0	17	0
O=C1Cc2cc(S(=O)(=O)N3CCN(c4cccc(Cl)c4)CC3)ccc2N1	0	0	0	0	52	0
Nc1c(C=C2C=CC(=O)C=C2)c(=O)nc2sc(CC(=O)N3CCCCC3)nn12	0	0	0	0	0	-
C=CCN(CC=C)S(=O)(=O)c1ccc(C(=O)Nc2nnc(COC)o2)cc1	0	0	0	0	0	-
COc1ccc(C(=O)Oc2ccc3ccc(=O)oc3c2)cc1OC	0	0	0	0	0	-
Nc1nnnn1/N=C/c1cc(Cl)cc(Cl)c1O	32.1	0	0	0	48.8	73.4
O=C1CC(=O)CC(c2ccccc2Cl)C1	0	0	0	0	30	0
COC(=O)CCCC1=CC2=C(c3ccccc3)C(=O)C(C)(OC(=O)C3CCCC3)C(=O)C2=CN1CCN1CCOCC1 (stereo not given)	0	0	0	0	84	24
Nc1c(NCc2ccccc2)c(=O)[nH]c(=O)n1Cc1ccccc1	0	0	0	0	15	0
SMILES	cardiac RTF act	Cardiac RTF inh	C-LANA FP	Keap1-Nrf2 PPI	E coli Lon inh	eLon confirm
O=C(c1[nH]ncc1-c1cccc(Br)c1)C1CO1 (stereo not given)	0	0	0	0	0	-
Cc1cccc(N2C(=O)c3cccc4c(N5CCCCC5)c([N+](=O)[O-])cc(c34)C2=O)c1C	0	0	0	0	0	-
Cc1cc2cc(CCNC(=O)c3ccc(C)c([N+](=O)[O-])c3)c(=O)[nH]c2cc1C	0	0	0	0	0	-
CCOC(=O)c1ccc(CNC(=O)CSc2nc(NC(=O)c3ccccc3)c3c(C)c(C)oc3n2)cc1	0	0	0	0	17	0
CC1CN(Cc2csc(-c3ccc(Cl)cc3)n2)CC(C)O1 (stereo not given)	0	0	0	0	15	0
CCCC1NC(=O)c2cc3ccccc3cc2-n2c1nc1cc(F)ccc1c2=O (stereo not given)	-	-	-	-	0	-
COc1ccc(CNCC(O)(c2ccc(Cl)cc2)c2ccc(Cl)cc2)cc1	0	0	0	0	47.9	0
CCCCOC(=O)/C=C/c1ccc(OC(=O)OC)c(OC(=O)OC)c1	0	0	0	0	28	0
CC1(C)Cc2c(c(-c3ccco3)[nH]c(=O)c2C#N)CS1	0	0	0	0	33.5	28.6
